The source of these data is PMC12136788.

The chains are these.
T1: UNK ZnF1-3 (human, UniProt Q9C0B0 31-174)
T1 sequence: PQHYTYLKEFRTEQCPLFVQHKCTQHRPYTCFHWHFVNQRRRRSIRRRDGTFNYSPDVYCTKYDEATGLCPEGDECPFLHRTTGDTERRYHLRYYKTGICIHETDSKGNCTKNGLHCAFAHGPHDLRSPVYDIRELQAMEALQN

B1: chr11:86532819:86532820:-_ENSMUSG00000047126_ENSMUST00000103186|perfect_dup|FALSE|FALSE (ssRNA)
RNA: GGGAGUUCUACAGUCCGACGAUCCAUGGCUCUGAGACAUUCUAGGGAGUCUUCUACUGAUAAGGAACCAAAGUAGUUGACUAACCACUCAGGGUUAAGAAGAUGGGUGUGAACCACUGCACGUUUUAUAUCAUAUAAAUCAGUCAACAGAGGAUUGAGCAUCA
B2: chr1:39494564:39494565:+_ENSG00000168653_ENST00000372967|hu_hu|hu_hu_hu_mus_True|18_38 (ssRNA)
RNA: GGGAGUUCUACAGUCCGACGAUCAUGCAUUCGCCUCAUCGUUUUGUACCGAAGCAAGCACUCUUCGAAGUCAUCGAACUCUAUCUUGCACUCCUUUUCUGCCCGAGUCCCACCGAUUCCAUGUGCACACUCUAUCCACUCUUUCAACAGAGGAUUGAGCAUCA
B3: chr14:89338683:89338684:+_ENSG00000165533_ENST00000346301|hu_hu|hu_hu_hu_mus_False|48_58 (ssRNA)
RNA: GGGAGUUCUACAGUCCGACGAUCGUGGUUGUUGUGGACCAGGGCCAGCCUGAAGCAUUGGUGGGCCAAGUUUGUAUCUCCUAUUCCCACAGCUACAUGCCCCAGGUUGUACCAGACAUCAGCUGCCUCUUCUUCAUUUUCAGCCAACAGAGGAUUGAGCAUCA
B4: chr11:6247107:6247108:+_ENSMUSG00000020456_ENSMUST00000003461|mus_mus|motif|central (ssRNA)
RNA: GGGAGUUCUACAGUCCGACGAUCAAACAUAGGUUCGUCCAUCUCAUUGUGGCCAUUUCGUCGAUAACACACCAGAUCAACGGCAACAUCCUUGUGGAAGGUGUUUCUCCACUCAGCUGCCACCUUGCAUACAUACAUGACAGCCAACAGAGGAUUGAGCAUCA
B5: chrX:41029285:41029286:+_ENSG00000124486_ENST00000378308|hu_hu|FALSE|FALSE (ssRNA)
RNA: GGGAGUUCUACAGUCCGACGAUCUGUAUGAGACCAUACCUCCAAGUCAUCAACCUGUCUGCCCUGGUUUGGAAAUCGAACUACAAAAGAGAGGUGUUUACCGCGGAAUGCUCUCGACAUAGGGAGAAUUGUUCUUUCCUCAUGCAACAGAGGAUUGAGCAUCA
B6: chr1:39494447:39494448:+_ENSG00000168653_ENST00000372967|hu_mus|hu_hu_hu_mus_False|18_38 (ssRNA)
RNA: GGGAGUUCUACAGUCCGACGAUCGCACCGAGCGGCGUUCUUAUAGGGCUGUUCUGCGCUUAGGAACAUAAAGUGCCGGUCCAGGCUGAUGCCCAGCCUUUUCUGGAUGUCAAGGAAAGGCAUGGCCCUGCAGUGCCCUUGUCACAACAGAGGAUUGAGCAUCA
B7: chrX:41000244:41000245:+_ENSG00000124486_ENST00000378308|hu_mus|motif|central (ssRNA)
RNA: GGGAGUUCUACAGUCCGACGAUCUGCUUCUUUCUUCAGCUCUUCAUCAGUUAAGUUUUCUAAAAACUGUGGAACCAUUUCGGUUAUUGGAAGAAAGUACUUUUUCACUGUGUGAAGAGUAAGAAACUCAUAGCACUGUCCAAACAACAGAGGAUUGAGCAUCA
B8: chr4:56294251:56294252:-_ENSG00000134852_ENST00000309964|hu_hu|FALSE|FALSE (ssRNA)
RNA: GGGAGUUCUACAGUCCGACGAUCAACAUAGCACUGAGGUAUUUUUUAUUUUUAAAAUUGAAGGAAACAAAGUCUGGAUCUAAUUAUUUUUACAUUUACAAAAACUGCUACUGCUUGGCUCUUUUGCUAUAAGUUUAGGUUCUGCAACAGAGGAUUGAGCAUCA
B9: chr1:34870196:34870197:-_ENSMUSG00000037503_ENSMUST00000047534|mus_mus|motif|central (ssRNA)
RNA: GGGAGUUCUACAGUCCGACGAUCUGAGCCCAUCUACUCAUCAGAUUGCAUAAAAAAUUAAAACAGUAUGAAUUUACAUCGGAUUGAACUGGCUUGGGAUGGACAGUCUGCCCGUUCCUUUGUUUUGACACAUAAGUUCCAUGACAACAGAGGAUUGAGCAUCA
B10: 54592465_54592585_3431_3pUTR_ENSMUSG00000005225_ENSMUST00000119706|mouse|control|control (ssRNA)
RNA: GGGAGUUCUACAGUCCGACGAUCUUGCUUGGCUUAAAAUUUUAUUACAAGUGUUUUUAAGAGGCAAGGUCUUGCUAUGUUGUUCAGGUUAAUCUCCAAAUCUUGGGCUCAAAUAAUACUUUACUCUCAUACUUCUGGGUAGCUCAACAGAGGAUUGAGCAUCA
B11: chr1:34870196:34870197:-_ENSMUSG00000037503_ENSMUST00000047534|mus_mus|FALSE|FALSE (ssRNA)
RNA: B9 RNA with G80U, G81A
B12: chr4:56294251:56294252:-_ENSG00000134852_ENST00000309964|hu_hu|motif|central (ssRNA)
RNA: B8 RNA with U80G, A81G
B13: chr4:17845017:17845018:+_ENSG00000109805_ENST00000514176|hu_mus|hu_hu_hu_mus_False|48_58 (ssRNA)
RNA: GGGAGUUCUACAGUCCGACGAUCGCUCUCUUAACUUGUAUCUUCAUUAAGGAACUCUGCAAGGUUAAGUUUACUUUUUCUAGUGCUGCGGUUUUGGGCUCGUCUGGGUAAUCUCAUCUUCAUUUCUGAUGGUGGUUCAUGAUCCAACAGAGGAUUGAGCAUCA
B14: chr6:114281168:114281169:-_ENSG00000196591_ENST00000368632|hu_hu|hu_hu_hu_mus_True|1_18 (ssRNA)
RNA: GGGAGUUCUACAGUCCGACGAUCUUCCAUUUUUCGGUAUAAACCAUAAUUUAGCAGCAAGUUAUGAGUCAUCCGGAUUCUAUGAGGCUUCAUGGGAUGACCCUGGCCAUAAUAAUAAUUUCCAAUAUCACCAUCAUACUAGAACAACAGAGGAUUGAGCAUCA
B15: 83260623_83262902_554_CDS_ENSMUSG00000031715_ENSMUST00000043359|mouse|control|control (ssRNA)
RNA: GGGAGUUCUACAGUCCGACGAUCUUCUUUUUGCUUUCCAGGUGAUCCAUGAUCAAAUACUUCCUCCAUCUCGGUGUCCGCGGGGCCCGAGCCCGCAGCACACGGAGCCGCGGGCGCCGCGCCGCCCUCGGGGCCGCCUUUGUUCAACAGAGGAUUGAGCAUCA
B16: chr4:86222814:86222815:+_ENSMUSG00000070934_ENSMUST00000091064|mus_mus|FALSE|FALSE (ssRNA)
RNA: GGGAGUUCUACAGUCCGACGAUCGAAUAUUAAAGACAAAUGAUGCAAAAAAAAAAAAAACACCGUAAUUCAGCAUUUUACUAAAGAGCAUUUGGCAUUAUUUCAACGCAUGAGGAGGCUGUGCUUGGGCCCAUCUACUCUUUCCAACAGAGGAUUGAGCAUCA
B17: chr6:40197388:40197389:+_ENSMUSG00000057716_ENSMUST00000061740|mus_mus|mus_mus_mus_hu_False|68_78 (ssRNA)
RNA: GGGAGUUCUACAGUCCGACGAUCGAGACACUGGGGUGGAUUUAUUCCACCUCUGUUUGCUAGCCUCUAAGAUAGAUUGUUAUUUUGGGAUUCAUGGCCUUGAAUAUCAAGAGGGAAAGGAAGAGGAUGGAAAGAGUCAAGAGUCAACAGAGGAUUGAGCAUCA
B18: 52238803_52238923_934_CDS_ENSG00000023330_ENST00000469224|human|control|control (ssRNA)
RNA: GGGAGUUCUACAGUCCGACGAUCCCCACACACCCGUGGGUGGCGACUCAUUCCUAGGUAGUCAUUACUGCACCAGACUGACACUUGCUUUUUGGUGAUGAGGGAGUCUGAAUAGUCAUCUGCCAUGGGGAAGAUGUGUGCUCGCAACAGAGGAUUGAGCAUCA
B19: 14029136_14029256_1416_CDS_ENSG00000175595_ENST00000311895|human|control|control (ssRNA)
RNA: GGGAGUUCUACAGUCCGACGAUCUUUUUUCUUUUUGAGGGUUCUUUCUUUGGUAGAAGCCCGUUCUUUGUUUUGGGGGUCUUUAGGUCUUUUGUGAGAUUUCCUAAUUCUCUUUGAACUGUCUUCCUUCCUAAAUUUCAUCCACAACAGAGGAUUGAGCAUCA
B20: 80201405_80202562_482_3pUTR_ENSMUSG00000017421_ENSMUST00000017567|mouse|control|control (ssRNA)
RNA: GGGAGUUCUACAGUCCGACGAUCCUGUGGCUGAAAGGAAGUUGAGGCUGCAGAUUCAUCAUCAUCAUAUUCAUCAGAAUCAUCUUGUUGUUUCUUUUUCUGACUCUCUUGUGUUUUCUGUUCAAGAAGUCGCCGUCUUUCAUCCAACAGAGGAUUGAGCAUCA
B21: chr19:7991675:7991676:-_ENSG00000104980_ENST00000595831|hu_mus|FALSE|FALSE (ssRNA)
RNA: GGGAGUUCUACAGUCCGACGAUCAUGUACAGGAAGUAAGAGCACUGAUUUAAAAACAAAAACAAAACAAAACAAAAGGACCUAAAGUGGCUUGGAAGGCAAUGCCAGUGGACUACUUAGAACAGCAGGCCAGGCCUCACCCGACAACAGAGGAUUGAGCAUCA
B22: chr4:95690885:95690886:+_ENSMUSG00000028572_ENSMUST00000156910|mus_mus|mus_mus_mus_hu_False|1_8 (ssRNA)
RNA: GGGAGUUCUACAGUCCGACGAUCUUUAGAAAAUGUUAAAUACCAUGCUAAAAUAUUUUCAAAGGCUUAUUUUAUUUUACCAGAAGUCACAGGCAAGCAGACACUACAAGAAUAUAUGAAAAUGAAACAACAGUGUAAAAUGUACAACAGAGGAUUGAGCAUCA
B23: chr19:37063429:37063430:+_ENSMUSG00000040565_ENSMUST00000099494|mus_mus|FALSE|FALSE (ssRNA)
RNA: GGGAGUUCUACAGUCCGACGAUCCAUAGCAUCCCAAAGAUGUGGCAACUUCACUGCCAUUUCAGCACCAAAAUGCUUCACUAUAGUUGUUAAGGCAAAUUCAGCUCCUCUCCGCUGUACCAGGUAAGGCUUCUGACCCUCAUCCAACAGAGGAUUGAGCAUCA
B24: chr6:30692278:30692279:+_ENSG00000196230_ENST00000327892|hu_hu|FALSE|FALSE (ssRNA)
RNA: GGGAGUUCUACAGUCCGACGAUCCCAGAGUGGAAAGAGAGAGGAGACAUUCAACAAACAAGUAUUUAUUGAGCGCCUACUAUGUGCCAGGCACUGUUCUAGACCCCCCCCAGAAGAAAAAACAAAAAACAAGAUAGAGGCAGCCAACAGAGGAUUGAGCAUCA
B25: chr5:136386232:136386233:-_ENSMUSG00000051391_ENSMUST00000055808|mus_hu|FALSE|FALSE (ssRNA)
RNA: GGGAGUUCUACAGUCCGACGAUCAAGUACACAAUCGAUGGCUUGAUGUUACAUAUGGCUGUAAUGUAGAAAUACUGUAAACUGCAAUUUAGUGUUAAUACUGUCAACUAAUCAGAGACUUCGGAAAACUGGCAAGGCCUAAACCAACAGAGGAUUGAGCAUCA
B26: chr19:7991675:7991676:-_ENSG00000104980_ENST00000595831|hu_mus|motif|central (ssRNA)
RNA: B21 RNA with U82G, A83G

Substitutions are numbered along the chain they refer to. Whole data set: some 24,000 sequences, median “enrichment r” near 0.99, cut for the highest 2% near 3.7. The sample holds the highest values, similar sequences and a random draw of the others, so the mix is not that of the screen.

The target of this assay is T1, UNK ZnF1-3. The assay is described as follows: nsRBNS (natural sequence RNA bind-n-seq); RBNS binding buffer (assumed for nsRBNS): 25 mM Tris pH 7.5, 150 mM KCl, 3 mM MgCl2, 0.01% Triton X-100, 500 ug/ml BSA, 20 U/ml SUPERase-In, 4 C; UNK is unkempt and MSI1 is Musashi-1; names of the RNAs are library labels; protein concentration not given here; high values mean tight binding.
The molecule B1 came in with a binding signal of 1.15 enrichment R.
As for B2, the figure is 0.624 enrichment R; as for B3, 0.726 enrichment R.
Under B4 stands 0.7 enrichment R; under B5, 1.07 enrichment R; under B6, 0.685 enrichment R.
As for B7, the figure is 0.545 enrichment R.
B8 had a binding signal of 4.1 enrichment R.
As for B9, the figure is 1.36 enrichment R; as for B10, 1.3 enrichment R.
Molecule B11 displayed a binding signal of 1.33 enrichment R.
For the molecule B12, the binding signal was determined as 3.76 enrichment R.
As for B13, the figure is 0.378 enrichment R; as for B14, 1 enrichment R.
Under B15 stands 0.826 enrichment R; under B16, 1.67 enrichment R; under B17, 1.33 enrichment R.
The molecule B18 showed a binding signal of 1.04 enrichment R.
B19 gave a binding signal of 0.174 enrichment R.
Under B20 stands 0.524 enrichment R.
On to B21, for which the binding signal turned out to be 5.35 enrichment R.
B22 displayed a binding signal of 1.97 enrichment R.
Molecule B23 showed a binding signal of 0.992 enrichment R.
Under B24 stands 2.28 enrichment R; under B25, 1.26 enrichment R.
As for B26, the figure is 5.15 enrichment R.
